# Values without a mark were called inactive. Inconclusive results are not listed. A call without a number means that no potency is given here. Active and inactive are the calls of the source. Unless noted, calls come from the whole dose curve; as a rule, active = well fitted curve in the direction sought with a large enough effect in the repeat runs; inconclusive = weak or mixed curves; inactive = no such curve, though single readings can be large; an effect the other way counts as inactive or inconclusive.
# Key:
# [1] = qHTS assay to identify small molecule agonists of the estrogen receptor alpha (ER-alpha) signaling pathway in the presence of an antagonist - cell viability counter screen (AID 1259386);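 note: series mostly up to about 92 µM; cells exposed to compounds for 22 h at 37 °C before the viability read; nearly all actives have a fitted effect of over 30% in size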
# Outline: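 Read-out: CellTiter-Fluor fluorescence after 1hr reagent incubation, measured in the same wells as the luciferase readout. VM7Luc4E2 cells were exposed to 15 compound concentrations with 10.0nM ICI-182,780 for 22hr at 37C.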
# [2] = target: Progesterone receptor (Homo sapiens) (UniProt P06401); experiment: qHTS assay to identify small molecule agonists of the progesterone receptor (PR) signaling pathway (AID 1346784; calls by dose curve; note: nearly all actives have a fitted effect of over 30% in size)
# Sequence of Progesterone receptor (Homo sapiens) (P06401 whole entry, looked up): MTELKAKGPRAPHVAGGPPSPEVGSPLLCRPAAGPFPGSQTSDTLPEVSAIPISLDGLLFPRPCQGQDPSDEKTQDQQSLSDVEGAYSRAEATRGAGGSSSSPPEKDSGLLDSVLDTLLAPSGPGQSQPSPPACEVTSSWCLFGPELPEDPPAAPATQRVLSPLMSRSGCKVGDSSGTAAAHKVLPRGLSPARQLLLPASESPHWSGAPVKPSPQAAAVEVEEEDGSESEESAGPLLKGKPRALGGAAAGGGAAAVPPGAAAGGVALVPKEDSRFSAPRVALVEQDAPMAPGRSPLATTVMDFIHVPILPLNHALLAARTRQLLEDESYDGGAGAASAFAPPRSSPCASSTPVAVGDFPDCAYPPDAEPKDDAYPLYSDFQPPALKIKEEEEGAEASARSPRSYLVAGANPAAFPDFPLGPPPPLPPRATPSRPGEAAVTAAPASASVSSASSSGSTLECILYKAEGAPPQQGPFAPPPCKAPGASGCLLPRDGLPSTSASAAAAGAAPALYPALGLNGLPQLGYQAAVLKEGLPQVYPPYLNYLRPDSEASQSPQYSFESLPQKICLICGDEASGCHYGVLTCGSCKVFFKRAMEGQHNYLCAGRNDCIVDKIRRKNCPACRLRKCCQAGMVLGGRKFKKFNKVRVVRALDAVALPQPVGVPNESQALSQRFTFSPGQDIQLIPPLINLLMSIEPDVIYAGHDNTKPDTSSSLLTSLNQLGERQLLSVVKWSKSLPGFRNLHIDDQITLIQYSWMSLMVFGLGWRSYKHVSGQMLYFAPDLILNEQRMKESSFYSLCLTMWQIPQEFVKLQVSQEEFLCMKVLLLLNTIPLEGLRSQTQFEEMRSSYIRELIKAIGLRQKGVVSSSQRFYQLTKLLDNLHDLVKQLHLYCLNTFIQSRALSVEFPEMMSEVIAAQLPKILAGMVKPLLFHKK
# Outline: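 Fluorescence from LiveBLAzer B/G FRET substrate cleavage (2 hr, RT) reported PR activation in PR-UAS-bla HEK 293T cells treated 16 hr at 37C/5% CO2 with compounds; medium contained 2% charcoal-stripped FBS.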
# [3] = target: Progesterone receptor (Homo sapiens) (UniProt P06401); experiment: qHTS assay to identify small molecule antagonists of the progesterone receptor (PR) signaling pathway (AID 1346795; active = well fitted inhibition curve with a large enough effect in the signal ratio in the repeat runs, not every such curve was filed as active; the % refers to the signal ratio)
# Outline: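 Fluorescence intensity measured 2 hr after adding beta-lactamase FRET substrate to PR-UAS-bla HEK293T cells that had been co-treated 16 hr with compound and 1 nM R5020 (final concentration) in 2% charcoal-stripped FBS.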
# [4] = qHTS assay to identify small molecule antagonists of the progesterone receptor (PR) signaling pathway - cell viability counter screen (AID 1346798); note: series mostly up to about 92 µM; nearly all actives have a fitted effect of over 50% in size
# Outline: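 CellTiter-Glo luminescence; PR-UAS-bla HEK293T, 3,000 cells/well; compound + R5020, 16 hr, 37C/5% CO2; 30 min RT before read.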
# [5] = qHTS assay to identify small molecule agonists of the progesterone receptor (PR) signaling pathway - cell viability counter screen (AID 1346799; calls by dose curve; note: nearly all actives have a fitted effect of over 45% in size)
# Outline: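 In parallel with the beta-lactamase readout, cytotoxicity toward PR-UAS-bla HEK293T cells was measured by CellTiter-Glo luminescence following 16 hr compound incubation in 2% charcoal-stripped FBS medium.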
# [6] = qHTS assay to identify small molecule antagonists of the TGF-beta/Smad signaling pathway - cell viability counter screen (AID 1346824); note: nearly all actives have a fitted effect of over 50% in size
# Outline: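 Cytotoxicity counter-screen run in the same wells as the beta-lactamase Smad reporter read: CellTiter-Glo luminescence after 30 min at room temperature. HEK 293T SBE-bla cells had 5 hr compound exposure at 37 C with TGF-beta1 (0.25 ng/mL stock).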
# [7] = qHTS assay to identify small molecule agonists of the TGF-beta/Smad signaling pathway - cell viability counter screen (AID 1346829); note: top concentration of the series differs between compounds; nearly all actives have a fitted effect of over 45% in size
# Outline: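 Compound-treated SBE-bla HEK 293T cells (5 hr, 37 C) were assessed for viability with CellTiter-Glo in parallel with the reporter read.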
# [8] = qHTS assay to identify small molecule agonists of the TGF-beta/Smad signaling pathway (AID 1346859; active = well fitted activation curve with a large enough effect in the signal ratio in the repeat runs, not every such curve was filed as active; the % refers to the signal ratio; note: series mostly up to about 77 µM)
# Outline: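 After overnight seeding, SBE-bla HEK 293T cells are dosed with compounds in DMSO and kept 5 hr at 37 C, 5% CO2. LiveBLAzer-type FRET substrate is then applied for 2 hr at room temperature.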
# [9] = target: Thyrotropin-releasing hormone receptor (Homo sapiens) (UniProt P34981); experiment: qHTS assay to identify small molecule antagonists of the thyrotropin-releasing hormone receptor (TRHR) signaling pathway (AID 1346877; active = well fitted inhibition curve with a large enough effect in the repeat runs, not every such curve was filed as active; note: series mostly up to about 51 µM)
# Sequence of Thyrotropin-releasing hormone receptor (Homo sapiens) (P34981 whole entry, looked up): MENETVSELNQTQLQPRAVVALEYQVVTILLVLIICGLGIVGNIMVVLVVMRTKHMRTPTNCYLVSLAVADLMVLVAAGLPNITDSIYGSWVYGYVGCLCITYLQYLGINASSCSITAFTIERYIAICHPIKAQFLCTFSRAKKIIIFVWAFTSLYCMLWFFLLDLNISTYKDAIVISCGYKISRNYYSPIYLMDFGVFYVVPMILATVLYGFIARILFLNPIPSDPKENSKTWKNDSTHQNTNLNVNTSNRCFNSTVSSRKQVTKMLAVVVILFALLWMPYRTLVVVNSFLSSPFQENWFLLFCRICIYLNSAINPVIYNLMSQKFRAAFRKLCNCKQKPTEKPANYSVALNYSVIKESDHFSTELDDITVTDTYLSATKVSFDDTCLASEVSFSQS
# Outline: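 HEK293/TRHR cells, 18 h, 37 °C; Ca2+ dye 2 h; cpd 5 min RT; TRH 1 nM final; fluorescence read 3 min, 1 s intervals; 15 concs, triplicate.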
# [10] = target: Thyrotropin-releasing hormone receptor (Homo sapiens) (UniProt P34981); experiment: qHTS assay to identify small molecule agonists of the thyrotropin-releasing hormone receptor (TRHR) signaling pathway (AID 1346891; calls by dose curve;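 note: HEK293 cells expressing TRHR with calcium dye readout; series mostly up to about 58 µM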)
# Outline: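 Compounds were tested as agonists at 15 concentrations, in triplicate, on TRHR-Hek293 cells; calcium-sensitive dye fluorescence was recorded for 3 min following addition.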
# [11] = Human pregnane X receptor (PXR) small molecule agonists, qHTS cell viability counter screen (AID 1346977); note: nearly all actives have a fitted effect of over 50% in size
# Outline: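 Viability counter screen: CellTiter-Fluor signal in PXR-Luc HepG2 cells, 24hr compound exposure, 37C, 5% CO2.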
# [12] = Caspase-3/7 induction in HepG2 cells by small molecules, qHTS assay (AID 1346978); note: nearly all actives have a fitted effect of over 15% in size
# Outline: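 Caspase-3/7 induction was measured by Caspase-Glo 3/7 luminescence (30 min, room temperature) after a 17 hr compound exposure of wild-type HepG2 cells seeded at 2,000 per well and pre-incubated 5 hr.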
# [13] = Caspase-3/7 induction in CHO-K1 cells by small molecules, qHTS cell viability counter screen (AID 1346979); note: nearly all actives have a fitted effect of over 35% in size
# Outline: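 Viability readout by fluorescence (CellTiter-Fluor) on wild-type CHO-K1 cells exposed for 16hr at 37C and 5% CO2 to compounds delivered in DMSO; reagent incubated 1hr before reading.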
# [14] = Caspase-3/7 induction in CHO-K1 cells by small molecules, qHTS assay (AID 1346980); note: nearly all actives have a fitted effect of over 15% in size
# Outline: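 Luminescent Caspase-Glo 3/7 read (30min, room temperature) quantified apoptosis induction. Cells were wild-type CHO-K1, treated with compound for 17hr at 37 C and 5% CO2.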
# [15] = Caspase-3/7 induction in HepG2 cells by small molecules, qHTS cell viability counter screen (AID 1346981); note: series mostly up to about 92 µM; nearly all actives have a fitted effect of over 30% in size
# Outline: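 Fluorescence read-out of live-cell protease activity (CellTiter-Fluor) after 1 hr with reagent. This was measured in the same wells as the caspase-3/7 luminescence, on HepG2 cells exposed to DMSO-dissolved compounds for 16 hr at 37 C.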
# [16] = target: Nuclear receptor subfamily 1 group I member 2 (Homo sapiens) (UniProt O75469); experiment: Human pregnane X receptor (PXR) small molecule agonists, qHTS assay (AID 1346982); note: nearly all actives have a fitted effect of over 35% in size; note: potency is the fitted concentration of half-maximal effect
# Sequence of Nuclear receptor subfamily 1 group I member 2 (Homo sapiens) (O75469 whole entry, looked up): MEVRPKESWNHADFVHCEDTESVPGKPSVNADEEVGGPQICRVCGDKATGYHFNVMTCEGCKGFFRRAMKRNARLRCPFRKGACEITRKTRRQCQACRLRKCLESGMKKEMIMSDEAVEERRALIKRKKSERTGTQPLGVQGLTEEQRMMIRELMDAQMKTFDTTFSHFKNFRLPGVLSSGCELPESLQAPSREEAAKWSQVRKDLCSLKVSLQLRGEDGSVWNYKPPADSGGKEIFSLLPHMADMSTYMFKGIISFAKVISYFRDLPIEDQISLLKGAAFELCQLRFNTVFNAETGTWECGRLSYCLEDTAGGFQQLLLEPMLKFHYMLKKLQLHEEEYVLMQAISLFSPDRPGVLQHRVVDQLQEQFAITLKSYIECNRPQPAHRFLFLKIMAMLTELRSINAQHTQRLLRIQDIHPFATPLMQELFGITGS
# Outline: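 HepG2 PXR-Luc reporter line, 5% charcoal-stripped FBS; 5 hr pre-incubation, compound (DMSO) 24 hr at 37 C/5% CO2; ONE-Glo 30 min RT; luminescence read-out.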
# [17] = target: Nuclear receptor subfamily 1 group I member 2 (Rattus norvegicus) (UniProt Q9R1A7); experiment: Rat pregnane X receptor (rPXR) activation by small molecules, qHTS assay (AID 1346983); settings: rPXR luciferase reporter cells, One-Glo luminescence, 24 h; max activation: active compounds read high; note: nearly all actives have a fitted effect of over 20% in size
# Sequence of Nuclear receptor subfamily 1 group I member 2 (Rattus norvegicus) (Q9R1A7 whole entry, looked up): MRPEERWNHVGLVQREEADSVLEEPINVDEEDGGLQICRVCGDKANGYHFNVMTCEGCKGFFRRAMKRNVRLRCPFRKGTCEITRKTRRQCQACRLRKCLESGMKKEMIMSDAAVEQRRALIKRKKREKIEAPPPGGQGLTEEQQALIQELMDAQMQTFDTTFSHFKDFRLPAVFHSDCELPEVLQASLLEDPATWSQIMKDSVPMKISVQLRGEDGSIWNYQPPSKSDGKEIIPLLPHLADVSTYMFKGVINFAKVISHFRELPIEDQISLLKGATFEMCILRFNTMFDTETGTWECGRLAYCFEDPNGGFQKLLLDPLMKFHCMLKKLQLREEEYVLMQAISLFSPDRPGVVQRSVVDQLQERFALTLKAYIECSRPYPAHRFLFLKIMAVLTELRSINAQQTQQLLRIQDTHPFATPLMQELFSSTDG
# Outline: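 Luminescent readout (One-Glo luciferase, 30 min room temperature) followed 24 hr compound treatment at 37 C of rPXR cells plated 2,000 per well and preincubated 5hr; qHTS format with compounds delivered in DMSO.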
# [18] = target: Nuclear receptor subfamily 1 group I member 2 (Homo sapiens) (UniProt O75469); experiment: CYP3A4 induction through human pregnane X receptor (PXR) by small molecules, qHTS assay (AID 1346984); note: nearly all actives have a fitted effect of over 40% in size
# Outline: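 HepG2-derived DPX-2 line carrying PXR plus a CYP3A4-promoter luciferase reporter; cells plated 5 hr, compound-exposed 24 hr at 37C. CYP3A4 activity probed with 3uM (final) Luciferin-IPA for 3hr, then luciferase read after One-Glo.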
# [19] = target: Nuclear receptor subfamily 1 group I member 2 (Homo sapiens) (UniProt O75469); experiment: Human pregnane X receptor (PXR) activation by small molecules, qHTS assay (AID 1346985); note: nearly all actives have a fitted effect of over 40% in size
# Outline: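 DPX-2 cells (HepG2 co-transfected with a PXR response element and a CYP3A4-promoter luciferase construct) were seeded at 2,000 per well, rested 5 hr at 37C, then exposed to DMSO-dissolved compounds for 24 hr. Activation was read as luciferase luminescence.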
# [20] = target: Cytochrome P450 2D6 (Homo sapiens) (UniProt P10635); experiment: Cytochrome P450 Family 2 Subfamily D Member 6 (CYP2D6) small molecule antagonists: luciferase reporter qHTS assay (AID 1671196); note: nearly all actives have a fitted effect of over 50% in size; note: potency is the fitted concentration of half-maximal effect
# Sequence of Cytochrome P450 2D6 (Homo sapiens) (P10635 whole entry, looked up): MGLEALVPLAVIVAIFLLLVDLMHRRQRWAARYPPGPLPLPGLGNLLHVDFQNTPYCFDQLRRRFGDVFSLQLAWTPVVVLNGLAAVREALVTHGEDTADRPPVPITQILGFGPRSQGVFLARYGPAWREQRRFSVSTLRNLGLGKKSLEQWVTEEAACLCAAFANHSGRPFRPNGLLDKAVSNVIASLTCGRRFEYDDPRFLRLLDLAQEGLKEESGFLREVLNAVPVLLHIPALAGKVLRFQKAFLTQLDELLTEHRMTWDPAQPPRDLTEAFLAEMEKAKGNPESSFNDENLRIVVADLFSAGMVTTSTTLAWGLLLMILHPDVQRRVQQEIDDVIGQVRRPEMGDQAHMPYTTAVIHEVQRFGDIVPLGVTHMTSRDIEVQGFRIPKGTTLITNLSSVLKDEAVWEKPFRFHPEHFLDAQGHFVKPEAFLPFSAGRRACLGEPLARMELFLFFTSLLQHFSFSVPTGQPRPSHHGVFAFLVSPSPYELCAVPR
# Outline: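 Luminogenic proluciferin substrate, CYP2D6 enzyme; 10 min RT preincubation with compound, NADPH regeneration system added, 1 h RT. Stop/detection reagent, 20 min RT, luminescence read (RLU). Signal proportional to CYP activity.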
Structure (SMILES),Potency [1],Potency [2],Potency [3],Potency [4],Potency [5],outcome [6],outcome [7],outcome [8],outcome [9],Potency [10],Potency [11],Potency [12],Potency [13],outcome [14],Potency [15],Potency [16],max activation [17],Potency [18],Potency [19],Potency [20]
CCCN(CCC)C(=O)C(CCC(=O)O)NC(=O)c1ccccc1 (configuration not stated),inactive,inactive,inactive,inactive,inactive,inactive,inactive,inactive,inactive,inactive,inactive,inactive,inactive,inactive,inactive,inactive,0.444%,inactive,inactive,inactive
FC(F)(F)C(F)(F)C(F)(F)C(F)(F)C(F)(F)C(F)(F)C(F)(F)C(F)(F)Br,inactive,inactive,inactive,inactive,inactive,inactive,inactive,inactive,inactive,inactive,–,inactive,inactive,inactive,inactive,inactive,-2.79%,inactive,inactive,inactive
COc1cc(C)ccc1C(C)C,inactive,inactive,inactive,inactive,inactive,inactive,inactive,inactive,inactive,inactive,inactive,inactive,inactive,inactive,inactive,inactive,–,–,–,inactive
CC1=C(O)C(=O)OC1C (configuration not stated),inactive,inactive,inactive,inactive,inactive,inactive,inactive,inactive,inactive,inactive,–,inactive,–,inactive,inactive,inactive,–,–,–,inactive
COc1ccccc1N1CCN(CCCNc2cc(=O)n(C)c(=O)n2C)CC1,inactive,inactive,inactive,inactive,inactive,inactive,inactive,inactive,inactive,inactive,–,inactive,–,inactive,inactive,inactive,-1.3%,inactive,inactive,11 µM (active)
C=CCc1cc(OC)c(O)c(C(=O)NCCO)c1,inactive,inactive,inactive,inactive,inactive,inactive,inactive,inactive,–,–,inactive,inactive,inactive,inactive,inactive,inactive,-0.885%,inactive,inactive,–
CCCS(=O)c1ccc2nc(NC(=O)OC)[nH]c2c1 (configuration not stated),inactive,inactive,inactive,inactive,inactive,inactive,inactive,inactive,inactive,inactive,inactive,inactive,–,inactive,inactive,–,–,–,–,–
CCCCCCCCCC/C=C/C#N,inactive,inactive,inactive,inactive,inactive,inactive,inactive,inactive,inactive,inactive,inactive,inactive,inactive,inactive,inactive,inactive,–,–,–,inactive
CC(C)NCC(O)COc1ccc(CCOCC2CC2)cc1 (configuration not stated),inactive,inactive,inactive,inactive,inactive,inactive,inactive,inactive,–,–,inactive,inactive,inactive,inactive,inactive,–,–,–,–,–
Cc1cn([C@@H]2O[C@H](CO)[C@@H](O)[C@@H]2F)c(=O)[nH]c1=O,inactive,inactive,inactive,inactive,inactive,inactive,inactive,inactive,inactive,inactive,inactive,inactive,–,inactive,inactive,inactive,–,–,–,inactive
C=O,inactive,inactive,inactive,inactive,inactive,inactive,inactive,inactive,inactive,inactive,–,inactive,inactive,inactive,inactive,–,-2.05%,–,–,–
Cc1c[nH]c(=S)[nH]c1=O,inactive,inactive,inactive,inactive,inactive,inactive,inactive,inactive,–,–,inactive,inactive,inactive,inactive,inactive,inactive,–,–,–,–
CC(=O)Oc1cc(C(C)C)c(OCCN(C)C)cc1C,inactive,inactive,inactive,inactive,inactive,inactive,inactive,inactive,inactive,inactive,inactive,inactive,inactive,inactive,inactive,inactive,-1.16%,inactive,inactive,15.5 µM (active)
CC1(C)S[C@@H]2[C@H](NC(=O)C(C(=O)O)c3ccccc3)C(=O)N2[C@H]1C(=O)O (some centres not stated),inactive,inactive,inactive,inactive,inactive,inactive,inactive,inactive,inactive,inactive,inactive,inactive,–,inactive,inactive,inactive,0.938%,inactive,inactive,inactive
NS(=O)(=O)c1cc(-c2nn[nH]n2)c(NCc2cccs2)cc1Cl,inactive,inactive,inactive,inactive,inactive,inactive,inactive,inactive,inactive,inactive,inactive,inactive,–,inactive,inactive,13.3 µM (active),–,inactive,inactive,inactive

# From PubChem BioAssay (Tox21)
